# Laboratory results: the supplement of paper PMC8975748
# Structures can show the parent of a compound that is named as a salt.
# Test system: Saccharomyces cerevisiae BY4741 SeMeCo community
# Experiment: z-score of subpopulation abundance vs DMSO median, subpopulation auxotrophic for LUM; higher = larger share of this subpopulation than in DMSO controls
# Conditions: 10 µM; 24 h; SM minimal medium; subpopulation (auxotrophy): LUM
# Experimental: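 Fluorescent four-plasmid SeMeCo (self-establishing metabolically cooperating S. cerevisiae BY4741 community; plasmids pH-mRuby2, pL-mWasabi, pU-eCFP, pM-TagRFP657) was grown 24 h in minimal SM medium with each Selleck FDA-approved drug at 10 µM in 384-well plates. Cells were fixed and imaged by high-content confocal microscopy. For each auxotrophic subpopulation (and the prototroph), a z-score gives the deviation from the DMSO vehicle-control population median.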
row,SMILES,z-score of subpopulation abundance
1,CCc1nn(CCCN2CCN(c3cccc(Cl)c3)CC2)c(=O)n1CCOc1ccccc1 [Nefazodone hydrochloride],0.49
2,Cn1c(=O)c2[nH]cnc2n(C)c1=O [Aminophylline],0.29
3,NC(=O)N1c2ccccc2CC(=O)c2ccccc21 [Oxcarbazepine],0.55
4,Clc1ccc(C(Cn2ccnc2)OCc2ccc(Sc3ccccc3)cc2)c(Cl)c1 (stereo not given) [Fenticonazole Nitrate],-1.04
5,CCC1(c2ccccc2)C(=O)NCNC1=O [Primidone],0.18
6,COc1ccc2cc([C@H](C)C(=O)O)ccc2c1 [Naproxen Sodium],-0.75
7,COC1C(O)CC(=O)OC(C)CC=CC=CC(OC2CCC(N(C)C)C(C)O2)C(C)CC(CC=O)C1OC1OC(C)C(OC2CC(C)(O)C(O)C(C)O2)C(N(C)C)C1O (stereo not given) [Spiramycin],-0.43
8,CCCCc1oc2ccccc2c1C(=O)c1cc(I)c(OCCN(CC)CC)c(I)c1 [Amiodarone HCl],6.07
9,COc1ccc2cc([C@H](C)C(=O)O)ccc2c1 [Naproxen],-0.97
10,CO/N=C(/C(=O)N[C@@H]1C(=O)N2C(C(=O)OCOC(=O)C(C)(C)C)=C(C)CS[C@H]12)c1csc(N)n1 [Cefetamet pivoxil hydrochloride],1.09
11,N#Cc1ccc2[nH]cc(CCCCN3CCN(c4ccc5oc(C(N)=O)cc5c4)CC3)c2c1 [Vilazodone],0.72
12,N#Cc1ccc(Oc2ccc3c(c2)COB3O)cc1 [Crisaborole (AN2728)],3.54
13,CCOC(=O)OC(C)OC1=C(C(=O)Nc2ccccn2)N(C)S(=O)(=O)c2ccccc21 (stereo not given) [Ampiroxicam],-0.42
14,COc1nc2ccc(Br)cc2cc1[C@@H](c1ccccc1)[C@@](O)(CCN(C)C)c1cccc2ccccc12 [Bedaquiline fumarate],3.68
15,CN(C)CCC=C1c2ccccc2C(C)(C)c2ccccc21 [Melitracen hydrochloride],-0.83
16,CO[C@@]1(NC(=O)C(C(=O)O)c2ccc(O)cc2)C(=O)N2C(C(=O)O)=C(CSc3nnnn3C)CO[C@@H]21 (stereo not given in full) [Latamoxef sodium],-0.71
17,CC1(C)S[C@@H]2[C@H](NC(=O)[C@H](N)c3ccccc3)C(=O)N2[C@H]1C(=O)O [Ampicillin Trihydrate],0.23
18,COc1c(N2C[C@@H]3CCCN[C@@H]3C2)c(F)cc2c(=O)c(C(=O)O)cn(C3CC3)c12 [Moxifloxacin HCl],0.77
19,CCN(CC)CCOc1ccc(C(=C(Cl)c2ccccc2)c2ccccc2)cc1 [Clomifene citrate],1.75
20,Clc1ccc(CCC(Cn2ccnc2)Sc2c(Cl)cccc2Cl)cc1 (stereo not given) [Butoconazole],3.75

row,SMILES,z-score of subpopulation abundance
1,CCn1cc(C(=O)O)c(=O)c2cc(F)c(N3CCN(C)CC3)cc21 [Pefloxacin Mesylate],0.18
2,C#CCN[C@@H]1CCc2ccccc21 [Rasagiline],0.07
3,C[N+](C)(C)CCOC(=O)CCC(=O)OCC[N+](C)(C)C [Succinylcholine Chloride Dihydrate],-0.49
4,C[C@]1(COc2ccc(N3CCC(Oc4ccc(OC(F)(F)F)cc4)CC3)cc2)Cn2cc([N+](=O)[O-])nc2O1 [Delamanid],0.42
5,Cc1cc(NS(=O)(=O)c2ccc(N)cc2)nc(C)n1 [sulfaisodimidine],0.42
6,C[C@]12CC[C@@H]3c4ccc(OS(=O)(=O)O)cc4CC[C@H]3[C@@H]1CCC2=O [Estropipate],-0.11
7,Cc1c(Cl)cccc1Nc1ccccc1C(=O)O [Tolfenamic Acid],-1.95
8,Clc1ccc(COC(Cn2ccnc2)c2ccc(Cl)cc2Cl)cc1 (stereo not given) [Econazole],3.58
9,CCOC(=O)C1=C(COCCN)NC(C)=C(C(=O)OC)C1c1ccccc1Cl (stereo not given) [Amlodipine],-4.72
10,Oc1ccc([C@H]2COc3cc(O)ccc3C2)cc1 [Equol],-0.14
11,CN1C2CCCC1CC(NC(=O)c1nn(C)c3ccccc13)C2 (stereo not given) [Granisetron HCl],0.06
12,CCCc1nn(C)c2c(=O)[nH]c(-c3cc(S(=O)(=O)N4CCN(C)CC4)ccc3OCC)nc12 [Sildenafil Mesylate],0.38
13,CCN(CC)C(=O)C1(c2ccccc2)CC1CN (stereo not given) [Milnacipran HCl],0.17
14,COc1ccc(C(C)=O)c(O)c1 [Paeonol],-0.79
15,NC(=O)N/N=C/c1ccc([N+](=O)[O-])o1 [Nitrofural],-0.73
16,CC1(C)S[C@@H]2[C@H](NC(=O)[C@H](N)c3ccc(O)cc3)C(=O)N2[C@H]1C(=O)O [Amoxicillin],0.09
17,CC[N+](CC)(CC)CCOc1cccc(OCC[N+](CC)(CC)CC)c1OCC[N+](CC)(CC)CC [Gallamine Triethiodide],-0.03
18,CNCCCN1c2ccccc2CCc2ccccc21 [Desipramine Hydrochloride],-0.63
19,CCCN[C@H]1CCc2nc(N)sc2C1 [Pramipexole 2HCl Monohydrate],-0.47
20,CC(=O)C1C(=O)C=C(C)OC1=O (stereo not given) [Sodium dehydroacetate],1.14
